In PubChem BioAssay:

Tested on: XIP peptide (Xip251-270) binding
Experiment: XIP fragment 251-270 binding compounds – biochemical, small-molecule microarray, fluorescence 635/667 nm, 0.1 µg/mL protein, primary screen (AID 1182)
Conditions: fluorescent protein binding, 635 nm, higher = more signal, called active from +8 up or from −8 down

Composite z-score, inactive:
CCc1cc2c(nc1CC)CCN(CCC(C)=NO[C@H](C)c1cn([C@@H]3COC[C@H]3O)nn1)C2 -0.171, CCO[C@H](c1cc(OC)cc([N+](=O)[O-])c1OC)[C@H](C)C=CCC(=O)OC -0.128, CC(CCN1CCCCc2nc(C)c(C)cc21)=NO[C@H](C)c1cn([C@H](CO)Cc2ccccc2)nn1 -0.28, CC(C)CCN1CCc2nc(COc3ccccc3)c3c(c2C1)CO[C@@H](C)C3 0.0821, CCOC(=O)NN=C1C[C@@H](O)[C@@H](O)[C@@H]2[C@@H]3C(=O)N([C@@H](C)c4ccccc4)C(=O)[C@@H]3CC[C@@H]12 -0.235, CC(=O)OC[C@H]1OC(ON=CC[C@@H]2C=C[C@H](OC(C)=O)[C@@H](COC(C)=O)O2)[C@H](OC(C)=O)[C@@H](OC(C)=O)[C@@H]1OC(C)=O (stereo partly specified) -0.476, Cc1ccc(S(=O)(=O)N[C@@H]2COC(=O)[C@@H](C)COC(=O)CC=C[C@H]2C)cc1 -0.21, COc1cccc([C@H]2Oc3ccc(OC)cc3C(=NOC[C@@H](O)[C@H]3O[C@@H]4OC(C)(C)O[C@@H]4[C@H]3O)[C@@H]2O)c1 -0.815, CC(C)(C)N1C(=O)[C@H]2[C@H]3[C@H](O)[C@H](O)CC(=O)[C@H]3CC[C@H]2C1=O 0.596, C[C@@H]1CC[C@H]2C(=O)O[C@@H](Cc3ccccc3)CN2[C@H]1c1ccc(Br)cc1 0.128, COC(=O)[C@H](C)NC(=O)CCC1CC(OC(=O)NCc2cccc3ccccc23)CC2(CCCC(COC(=O)NCC(c3ccccc3)c3ccccc3)O2)O1 (stereo partly specified) 0.519, CCC1=NOC(CCC2CC(OC(=O)NCc3cccc4c3OCO4)CC3(CCCC(COC(=O)NCCc4ccccc4OC)O3)O2)C1 (stereo unspecified) 1.87, CC(C)=CCCC(C)=CCON=C1C[C@@H](O)[C@@H](O)[C@@H]2[C@@H]3C(=O)N(C[C@@H]4CCCO4)C(=O)[C@@H]3CC[C@H]12 0.243, CC(CCN1CCc2nc(-c3ccccc3)c(-c3ccccc3)cc2C1)=NOC[C@@H](O)COCc1ccco1 1.58, COC(=O)[C@@H]1CC[C@H](C)[C@@H](c2ccc(C)cc2)N1C(=O)c1ccc(C=NOC[C@@H](C)[C@H](OCc2ccccc2)C(C)C)cc1 0.0611, COc1ccc(O[C@H]2C=C[C@@H](c3ccccc3)O[C@@H]2COC(=O)CCC(C)=NOC[C@@H](O)[C@H]2O[C@@H]3OC(C)(C)O[C@@H]3[C@H]2O)cc1 0.162, COc1ccc(COC(=O)NN=C2C[C@@H](O)[C@@H](O)[C@@H]3[C@@H]4C(=O)N(c5cccc(Oc6ccccc6)c5)C(=O)[C@@H]4CC[C@@H]23)cc1 -0.378, C#CCCCON=C1C[C@@H](O)[C@@H](O)[C@@H]2[C@@H]3C(=O)N(C(C)(C)C)C(=O)[C@@H]3CC[C@@H]12 -0.0287, C#CCCCON=C1[C@H]2CCn3c(=O)n(-c4ccccc4)c(=O)n3[C@H]2[C@H](O)[C@@H]2O[C@H]12 0.245, CCOC(=O)C1=NO[C@@]2(C=C(Br)C3(OCCCO3)[C@H]3O[C@H]32)C1 2.67, Cc1ccc(S(=O)(=O)N[C@H]2COC(=O)CC=C[C@H](C)[C@@H](NS(=O)(=O)c3ccc(C)cc3)COC(=O)CC=C[C@@H]2C)cc1 0.127, C[C@H](ON=C1[C@H]2CCn3c(=O)n(-c4ccccc4)c(=O)n3[C@H]2[C@H](O)[C@@H]2O[C@H]12)c1cn([C@H](CO)Cc2ccccc2)nn1 2.76, CCOC(=O)[C@H](CC(C)C)NC(=O)CCC1CC(OC(=O)NCCc2ccc(F)cc2)CC2(CCCC(COC(=O)NCC(c3ccccc3)c3ccccc3)O2)O1 (stereo partly specified) 0.298, C=CC[C@@H]1C=C[C@H](ON=C(C)CCC(=O)OC[C@H]2O[C@H](c3ccccc3)C=C[C@@H]2Oc2ccc(OC)cc2)[C@@H](CO)O1 0.0195, COC(=O)[C@H]1[C@@H](O)[C@@]2(O)c3ccccc3O[C@@]2(c2ccccc2)[C@@H]1c1ccccc1 -0.759, C#CCCCON=C1C[C@@H](O)[C@@H](O)[C@@H]2[C@@H]3C(=O)N(C(C)(C)C)C(=O)[C@@H]3CC[C@H]12 -0.217
